# Measured values from the supplement of paper PMC10037445.
# Over roughly 2,900 compounds, “NF-kB SEAP reporter activity, fold change vs agonist alone” has its median near 0.99; the highest 2% begin near 2.6. This is one part of a sample in which the highest values are shown more often than they occur.
# Assays:
# [1] = tested on: RAW-Dual; experiment: NF-kB SEAP reporter activity, fold change vs agonist alone; higher = enhanced NF-kB activity
# Procedure, shortened: (§1)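 After 50 nL of library stock was delivered by pin tool to RAW-Dual macrophages (50,000 cells/well, DMEM, 384-well plates), a PRR agonist was added 1 h later and the plates were kept at 37 °C, 5% CO2. Twenty hours later, IRF was read from supernatant by QuantiLuc luminescence and NF-κB by QuantiBlue absorbance at 620 nm. Reporter activity is stated as fold change over agonist-alone wells. Wells with IncuCyte confluency under 70% of agonist controls in both mask sets were counted as cytotoxic.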
# [2] = tested on: RAW-Dual; experiment: NF-kB SEAP reporter activity, fold change vs agonist alone; cytotoxicity flag (confluency mask): not cytotoxic; higher = enhanced NF-kB activity
# Procedure, shortened: as §1
# [3] = tested on: RAW-Dual; experiment: NF-kB SEAP reporter activity, fold change vs agonist alone; cytotoxicity flag (confluency mask): cytotoxic (confluency <70% of control); higher = enhanced NF-kB activity
# Procedure, shortened: as §1
# [4] = library stock concentration (final ~1000-fold dilution): 10 mM, cytotoxicity flag (confluency mask): not cytotoxic, agonist: Imiquimod (TLR7) […]
# [5] = library stock concentration (final ~1000-fold dilution): 10 mM, cytotoxicity flag (confluency mask): not cytotoxic, agonist: MPLA (TLR4) […]
# [6] = library stock concentration (final ~1000-fold dilution): 10 mM, cytotoxicity flag (confluency mask): cytotoxic (confluency <70% of control), agonist: Imiquimod (TLR7) […]
# [7] = library stock concentration (final ~1000-fold dilution): 10 mM, cytotoxicity flag (confluency mask): cytotoxic (confluency <70% of control), agonist: MPLA (TLR4) […]
# [8] = agonist: ODN 1826 (TLR9) 0.5 ug/mL
# [9] = agonist: Pam2CSK4 (TLR2/6) 0.1 ug/mL
# [10] = agonist: Pam3CSK4 (TLR2/1) 0.1 ug/mL
# [11] = library stock concentration (final ~1000-fold dilution): 2 mM, cytotoxicity flag (confluency mask): not cytotoxic, agonist: Imiquimod (TLR7) […]
# [12] = library stock concentration (final ~1000-fold dilution): 2 mM, cytotoxicity flag (confluency mask): not cytotoxic, agonist: MPLA (TLR4) […]
compound,measurement,setting,value
COC(=O)c1sccc1S(=O)(=O)Nc1ccc(Nc2ccccc2)cc1OC,NF-kB SEAP reporter activity,[1]; [4],1.07
same,NF-kB SEAP reporter activity,[1]; [5],1.11
COS(=O)(=O)[O-].COc1cccc2c1nc1ccccc1[n+]2C,NF-kB SEAP reporter activity,[1]; [6],0.838
same,NF-kB SEAP reporter activity,[1]; [7],0.899
COC(=O)c1sccc1S(=O)(=O)Nc1ccc(Nc2ccccc2)cc1OC (library stock concentration (final ~1000-fold dilution): 10 mM),NF-kB SEAP reporter activity,[2]; agonist: LPS (TLR4) 0.1 ug/mL,1.72
same,NF-kB SEAP reporter activity,[2]; [8],0.911
same,NF-kB SEAP reporter activity,[2]; [9],0.821
same,NF-kB SEAP reporter activity,[2]; [10],0.872
COc1cc(NS(C)(=O)=O)ccc1Nc1c2ccccc2nc2ccccc12.Cl,NF-kB SEAP reporter activity,[1]; [6],2.58
same,NF-kB SEAP reporter activity,[1]; [7],2.51
CC1(C)OC(=O)C=CC2(C)C1CC(=O)C1(C)C2CCC2(C)C(c3ccoc3)OC(=O)C3OC321 (stereo not drawn) (library stock concentration (final ~1000-fold dilution): 10 mM),NF-kB SEAP reporter activity,[2]; agonist: LPS (TLR4) 0.1 ug/mL,1.04
same,NF-kB SEAP reporter activity,[2]; [8],0.875
same,NF-kB SEAP reporter activity,[2]; [9],1.02
same,NF-kB SEAP reporter activity,[2]; [10],1.08
CC1(C)OC(=O)C=CC2(C)C1CC(=O)C1(C)C2CCC2(C)C(c3ccoc3)OC(=O)C3OC321 (stereo not drawn),NF-kB SEAP reporter activity,[1]; [4],0.98
same,NF-kB SEAP reporter activity,[1]; [5],1.03
c1cncc(-c2c[nH]nn2)c1 (library stock concentration (final ~1000-fold dilution): 10 mM),NF-kB SEAP reporter activity,[2]; agonist: LPS (TLR4) 0.1 ug/mL,1.17
same,NF-kB SEAP reporter activity,[2]; [8],0.863
same,NF-kB SEAP reporter activity,[2]; [9],1.02
same,NF-kB SEAP reporter activity,[2]; [10],1.05
c1cncc(-c2c[nH]nn2)c1,NF-kB SEAP reporter activity,[1]; [4],0.995
same,NF-kB SEAP reporter activity,[1]; [5],0.972
CCCC1CC(C(=O)NC(C(C)Cl)C2OC(SC)C(O)C(O)C2O)N(C)C1.Cl (stereo not drawn),NF-kB SEAP reporter activity,[1]; [4],0.95
same,NF-kB SEAP reporter activity,[1]; [5],1.06
CCCC1CC(C(=O)NC(C(C)Cl)C2OC(SC)C(O)C(O)C2O)N(C)C1.Cl (stereo not drawn) (library stock concentration (final ~1000-fold dilution): 10 mM),NF-kB SEAP reporter activity,[2]; agonist: LPS (TLR4) 0.1 ug/mL,1.11
same,NF-kB SEAP reporter activity,[2]; [8],1.04
same,NF-kB SEAP reporter activity,[2]; [9],1.06
same,NF-kB SEAP reporter activity,[2]; [10],1.08
CCCCCCCCCCCCCCCCCC[N+](C)(C)C (library stock concentration (final ~1000-fold dilution): 10 mM),NF-kB SEAP reporter activity,[3]; agonist: LPS (TLR4) 0.1 ug/mL,0.996
same,NF-kB SEAP reporter activity,[3]; [8],1.37
same,NF-kB SEAP reporter activity,[3]; [9],0.699
same,NF-kB SEAP reporter activity,[3]; [10],0.534
CCCCCCCCCCCCCCCCCC[N+](C)(C)C,NF-kB SEAP reporter activity,[1]; [7],1.75
c1ccc(-c2nn3c(c2-c2ccnc4cc(OCCN5CCOCC5)ccc24)CCC3)nc1,NF-kB SEAP reporter activity,[1]; [11],0.793
same,NF-kB SEAP reporter activity,[1]; [12],1.27
c1ccc(-c2n[nH]cc2-c2ccnc3ccccc23)nc1,NF-kB SEAP reporter activity,[1]; [11],0.961
same,NF-kB SEAP reporter activity,[1]; [12],1.15
Cc1cccc(-c2nn3c(c2-c2ccnc4ccc(C(N)=O)cc24)CCC3)n1 (library stock concentration (final ~1000-fold dilution): 10 mM),NF-kB SEAP reporter activity,[2]; agonist: LPS (TLR4) 0.1 ug/mL,1.59
same,NF-kB SEAP reporter activity,[2]; [8],1.03
same,NF-kB SEAP reporter activity,[2]; [9],1.05
same,NF-kB SEAP reporter activity,[2]; [10],1.21
c1ccc(-c2n[nH]cc2-c2ccnc3ccccc23)nc1 (library stock concentration (final ~1000-fold dilution): 2 mM),NF-kB SEAP reporter activity,[2]; agonist: LPS (TLR4) 0.1 ug/mL,2.19
same,NF-kB SEAP reporter activity,[2]; [8],1.01
same,NF-kB SEAP reporter activity,[2]; [9],0.992
same,NF-kB SEAP reporter activity,[2]; [10],0.919
c1ccc(-c2nn3c(c2-c2ccnc4cc(OCCN5CCOCC5)ccc24)CCC3)nc1 (library stock concentration (final ~1000-fold dilution): 2 mM),NF-kB SEAP reporter activity,[2]; agonist: LPS (TLR4) 0.1 ug/mL,2.87
same,NF-kB SEAP reporter activity,[2]; [8],1.07
same,NF-kB SEAP reporter activity,[2]; [9],1.05
same,NF-kB SEAP reporter activity,[2]; [10],1.01
Cc1cccc(-c2nn3c(c2-c2ccnc4ccc(C(N)=O)cc24)CCC3)n1,NF-kB SEAP reporter activity,[1]; [4],1.13
same,NF-kB SEAP reporter activity,[1]; [5],1.48
Cc1cc(C)cc(Oc2ccc(CNC(=O)C(C)N)cc2C)c1 (stereo not drawn) (library stock concentration (final ~1000-fold dilution): 10 mM),NF-kB SEAP reporter activity,[2]; agonist: LPS (TLR4) 0.1 ug/mL,1.3
same,NF-kB SEAP reporter activity,[2]; [8],0.9
same,NF-kB SEAP reporter activity,[2]; [9],0.484
same,NF-kB SEAP reporter activity,[2]; [10],0.732
Cc1cc(C)cc(Oc2ccc(CNC(=O)C(C)N)cc2C)c1 (stereo not drawn),NF-kB SEAP reporter activity,[1]; [4],1.24
same,NF-kB SEAP reporter activity,[1]; [5],1.3
CC(C)=CCC/C(C)=C/CC/C(C)=C/CC/C=C(\C)CC/C=C(\C)CCC=C(C)C (library stock concentration (final ~1000-fold dilution): 10 mM),NF-kB SEAP reporter activity,[2]; agonist: LPS (TLR4) 0.1 ug/mL,1.34
same,NF-kB SEAP reporter activity,[2]; [8],1.09
same,NF-kB SEAP reporter activity,[2]; [9],1.14
same,NF-kB SEAP reporter activity,[2]; [10],1.12
CC(C)=CCC/C(C)=C/CC/C(C)=C/CC/C=C(\C)CC/C=C(\C)CCC=C(C)C,NF-kB SEAP reporter activity,[1]; [4],0.926
same,NF-kB SEAP reporter activity,[1]; [5],1.01
